An excerpt weighted towards active compounds, which were near 13% of everything screened.
LMNA splice mod: qHTS Assay for Modulators of Lamin A Splicing | 200,000 compounds, 0.01% hits | AID 1487, 2009 | Potency, µM (doses to about 46.1 µM), for the others: top-dose ratio change, negative = inhibition, usual class: inhibitors | HeLa LMNA splicing GFP/RFP minigene ratio, 48 h; active means well fitted inhibition curve with a large enough effect in the signal ratio, with a control signal flat, not every such curve was filed as active; inconclusive means small, poorly fitted or top-dose-only effect, or effect the other way, or a change in a side signal; the % refers to the signal ratio; further: potency means the concentration at half of the fitted maximal effect; on the % scale 0 is the no-effect control and ±100 the full control effect
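S3 HeLa stable clones carrying a lamin A-EGFP splicing minigene plus DsRed2 were seeded at 600 cells/well in Opti-MEM with 2% FBS, pin-dosed and incubated 48 h at 37°C. Acumen cytometry (488 nm) gave the GFP/RFP total-intensity ratio.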
miR-21 act: qHTS Assay for Modulators of miRNAs and/orActivators of miR-21; HeLa miR-21 FLuc reporter, luciferase, 48 h; AID 2288, 2010; 340,000 tested, under 10 active; Potency, µM (doses to about 38.3 µM), inactives show top-dose activity change, positive = activation, hits mostly activators;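 further: % of control where 0% means no effect; miR-21 action dims this reporter so a rising signal means less miR-21 action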
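HeLa cells endogenously expressing miR-21, stably carrying CMV-driven firefly luciferase with a downstream miR-21 binding site, 2000 cells/well. Titrations up to approximately 40 uM, 48 hours; luciferase luminescence read.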
JMJD2E inh: qHTS Assay for Inhibitors of Human Jumonji Domain Containing 2E (JMJD2E); Lysine-specific demethylase 4E (Homo sapiens), B2RXH2; JMJD2E catalytic domain, FDH-coupled NADH fluorescence (FDH is formaldehyde dehydrogenase); Potency, µM (series often up to 57.1 µM), inactives show at the top dose activity change, negative = inhibition, most hits filed as inhibitors; 230,000 compounds, 1.6% hits; active means well fitted inhibition curve with a large enough effect, not every such curve was filed as active; inconclusive means small, poorly fitted or top-dose-only effect, or another doubt; inactive means no such curve, though single readings can be large or run the other way;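 further: potency means the concentration at half of the fitted maximal effect; 0% = wells with enzyme and -100% = buffer wells without enzyme; nearly all actives have a fitted effect of over 50% in size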
Sfp inh: qHTS Assay for Inhibitors of Bacillus subtilis Sfp phosphopantetheinyl transferase (PPTase) | Biochemical Sfp PPTase activity, qHTS | Potency, µM, without a hit: largest response in the series, negative = inhibition, hits mostly inhibitors | 310,000 compounds, 3.5% hits | AID 1490, 2009;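 further: the enzyme is Sfp with the accession as filed and its product quenches rhodamine fluorescence; potency means the concentration at half of the fitted maximal effect; 0% = enzyme reaction without inhibitor and -100% = no enzyme wells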
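Fluorescence-quenching assay with 15 nM Sfp, 5 uM rhodamine-CoA and 12.5 uM BHQ-2-labelled ybbR peptide in pH 7.6 Hepes/MgCl2 buffer. Enzyme was pre-incubated with compound for 15 min at room temperature. Rate was taken from the 30-min fluorescence change (525/598 nm).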
G9a block: qHTS Assay for Inhibitors of Histone Lysine Methyltransferase G9a; Histone-lysine N-methyltransferase EHMT2 (Homo sapiens), Q96KQ7; G9a H3K9 monomethylation, AlphaScreen, 2 h; Potency, µM (doses to about 102 µM), for inactives: at the highest dose activity, negative = inhibition, hits mostly inhibitors; 350,000 compounds, 8.8% hits; further: potency means the concentration at half of the fitted maximal effect; on the % scale 0 is the no-effect control and ±100 the full control effect; nearly all actives have a fitted effect of over 75% in size
Target sequence (Q96KQ7 913-1193 limits assumed): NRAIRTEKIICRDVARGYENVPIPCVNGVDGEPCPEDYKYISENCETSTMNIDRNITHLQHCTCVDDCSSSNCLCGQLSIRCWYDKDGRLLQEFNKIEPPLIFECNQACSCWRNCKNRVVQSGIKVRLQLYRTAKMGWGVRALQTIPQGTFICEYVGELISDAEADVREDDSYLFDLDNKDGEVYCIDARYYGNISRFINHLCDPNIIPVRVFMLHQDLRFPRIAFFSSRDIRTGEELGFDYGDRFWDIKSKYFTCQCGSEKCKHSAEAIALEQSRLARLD
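G9a (20 nM) was preincubated 15 min with compound, then reacted 2 h at room temperature with 500 nM biotin-H3K9 peptide and 20 µM SAM. Monomethyl-H3K9 detected by AlphaScreen using anti-H3K9me1 antibody.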
ALDH1A1 inh: qHTS Assay for Inhibitors of Aldehyde Dehydrogenase 1 (ALDH1A1); Aldehyde dehydrogenase 1A1 (Homo sapiens), P00352; Purified ALDH1A1, NADH fluorescence, propionaldehyde substrate; Potency, µM (doses to about 75.3 µM), without a hit: top-dose activity, negative = inhibition, actives largely listed as inhibitors; 220,000 compounds, 7.3% hits; AID 1030, 2008; active means well fitted inhibition curve with a large enough effect, not every such curve was filed as active; inconclusive means small, poorly fitted or top-dose-only effect, or another doubt; inactive means no such curve, though single readings can be large or run the other way;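 further: potency means the concentration at half of the fitted maximal effect; plate controls were no enzyme wells and a reference inhibitor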
* hit, by the source's call; ? = inconclusive; / = no result given; [ ] = remark or other dose. Unless noted, the call rests on the fitted dose curve; in most records, active means well fitted curve in the direction sought with a large enough effect; inconclusive means small, poorly fitted or top-dose-only effect, or another doubt; inactive means no such curve, though single readings can be large; an effect the other way counts as inactive or inconclusive.

SMILES	LMNA splice mod	miR-21 act	JMJD2E inh	Sfp inh	G9a block	ALDH1A1 inh
CCCC1C(c2ccco2)NC(c2ccco2)CC1(C)O (stereo not drawn)	7.8%	-0.1%	?	-25.6%	6.31µM*	-4.0%
O=C(CSc1ccc2nnc(-c3ccccn3)n2n1)Nc1ccc(F)cc1F	/	0.6%	/	6.1%	/	/
O=C(COC(=O)c1ccccc1NC(=O)c1ccccc1)c1ccc([N+](=O)[O-])cc1	-11.1%	-11.0%	7.9%	-11.9%	?	8.91µM*
Cc1ccc2cc(CCNC(=O)c3ccco3)c(=O)[nH]c2c1C	-12.1%	-60.5%	-1.4%	-19.0%	79.4µM*	?
Clc1cccc2c1Sc1ccccc1CC2N1CCNCC1 (stereo not drawn)	5.0%	?	4.5%	56.2µM*	?	?
COC(=O)C1=C(C)N(Cc2ccccc2)C(=S)N[C@H]1CCc1ccccc1	/	5.1%	/	3.4%	6.7%[12.7 µM]	/
Cc1ccc(C(=O)C2=C(O)C(=O)N(Cc3cccnc3)C2c2ccc(N(C)C)cc2)o1 (stereo not drawn)	/	2.7%	/	1.3%	35.5µM*	/
CCOC(=O)C1CCN(C(c2ccc(C)cc2)c2c(O)cc(C)n(CCOC)c2=O)CC1 (stereo not drawn)	?	-1.2%	/	/	?	/
Cc1nn(-c2ccccc2)c2c1C(c1ccccc1)C(C#N)=C(N)O2 (stereo not drawn)	-11.6%	-2.1%	1.3%	8.5%	?	3.55µM*
COc1ccc(N2C(=O)CC(Sc3n[nH]c(-c4ccccc4)n3)C2=O)cc1 (stereo not drawn)	/	0.5%	-22.2%	35.5µM*	/	/
O=C(Cn1nc(N2CCN(c3ccccc3)CC2)ccc1=O)NCc1ccccc1F	/	-3.1%	/	/	1.4%[59 µM]	/
O=C(/C=C/c1ccnc2ccccc12)c1cccs1	/	-52.7%	12.1%	-18.2%	/	28.2µM*
Cn1c(=O)c2c(nc(CN3CCC(C(N)=O)CC3)n2CCc2ccccc2)n(C)c1=O	14.9%	-5.9%	?	3.3%	-6.2%[2.33 µM]	4.47µM*
COCCn1cnc2c(c1=O)c1nc3ccccc3nc1n2/N=C/c1ccc(OC)c(OC)c1	/	9.0%	12.2%	30.6%	/	-0.2%
CC1=C(C(=O)O)N2C(=O)C(NC(=O)c3ccc(F)cc3)C2SC1 (stereo not drawn)	/	/	/	/	0.891µM*	/
COc1ccccc1NC(=O)Cn1cnc2c(oc3nc4c(cc32)CCCC4)c1=O	/	-4.4%	/	15.4%	11.2%	/
COc1ccc(C2=NCC(CSc3nnc(-c4ccc5c(c4)OCO5)o3)S2)cc1 (stereo not drawn)	?	-16.8%	?	2.3%	3.9%[59 µM]	-16.2%
ON(CCc1ccncc1)Cc1ccccc1	/	/	/	/	/	2.7%[13.5 µM]
Cc1ccc(Cn2c(CN3CCC(C(=O)O)CC3)cc3ccccc32)cc1	/	-8.7%	/	/	-5.0%[59 µM]	/
O=C(Nc1cc(Cl)cc(Cl)c1)C(NCCO)c1ccccc1 (stereo not drawn)	5.4%	-4.3%	?	35.5µM*	-6.6%[0.0925 µM]	?
COc1ccc(C2/C(=C(\O)c3ccc4c(c3)OCCO4)C(=O)C(=O)N2Cc2ccco2)c(OC)c1 (stereo not drawn)	-22.9%	-4.1%	?	-23.4%	?	10.0%
COCCNC(=O)NC1(C(F)(F)F)Oc2ccc(Cl)cc2O1 (stereo not drawn)	?	-32.8%	?	1.2%	39.8µM*	?
CC1(C)Cc2c(C#N)c(NCCc3ccccc3)nc(-c3ccco3)c2CO1	?	-2.6%	?	50.1µM*	-25.0%	?
Cc1nc(NC(=O)C23CC4CC(CC(C4)C2)C3)sc1Cc1ccc2c(c1)OCO2	?	-25.4%	-10.0%	9.4%	35.5µM*	8.2%
O=C(Cc1ccccc1F)OCC(=O)N1CCN(C(=O)c2ccco2)CC1	-20.1%[46 µM]	-3.3%	-1.3%	9.2%	-19.7%	?

Screening results as filed in PubChem BioAssay.
